From the supplement of paper PMC7366291
Counter-ions that a name gives are not always drawn. ± gives the standard deviation or the standard deviation of the averaged measurements.

Key:
Conditions in all cases: 25 µM; exposure: 24-48 hpf
[1] = tested on: Danio rerio Tg(wt1b:EGFP) embryo, pronephros; experiment: glomerular separation, fold change vs DMSO control; higher = glomeruli further apart (abnormal)
Procedure, shortened: (§1)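 Features are reported as fold changes against the mean of same-day DMSO-treated embryos. Before that, values more than 2 SD away from the feature mean were excluded. The embryos, dechorionated Tg(wt1b:EGFP) zebrafish, had been exposed from 24 to 48 hpf at 28.5°C to 25 μM compound in 0.5% DMSO in HEPES-buffered E3 with 0.003% PTU, and distances and angles came from 16 manually set points on maximum projections of dorsal pronephros images in Fiji.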

[2] = tested on: Danio rerio Tg(wt1b:EGFP) embryo, pronephros; experiment: glomerular width (mean of left and right), fold change vs DMSO control; higher = wider glomerulus
Procedure, shortened: as §1

[3] = tested on: Danio rerio Tg(wt1b:EGFP) embryo, pronephros; experiment: fraction of imaged embryos annotated as normal kidney; higher = less nephrotoxic; extreme values may be limits of the assay
Procedure, shortened: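 Embryos of the Tg(wt1b:EGFP) zebrafish line were dechorionated and held in 12-well plates with 25 μM compound in 0.5% DMSO and 5 mM HEPES-buffered E3 containing 0.003% PTU, from 24 to 48 hpf at 28.5°C. Larvae were then anaesthetised with tricaine, set dorsal side up in agarose-filled 96-well plates, and their pronephroi imaged by widefield fluorescence at 470 nm over 10 z-slices. Each value is the fraction of embryos per treatment placed in the normal-kidney category after manual annotation of maximum projections.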

[4] = tested on: Danio rerio Tg(wt1b:EGFP) embryo, pronephros; experiment: pronephric angle neck segment to proximal convoluted tubule (mean of left and right), fold change vs DMSO control; higher = larger pronephric angle
Procedure, shortened: as §1

| SMILES | glomerular separation [1] | glomerular width [2] | fraction of imaged embryos annotated as normal kidney [3] | pronephric angle neck segment [4] |
| --- | --- | --- | --- | --- |
| CCOc1ccc2c(c1)C(C)=CC(C)(C)N2 [Ethoxyquin] | 0.864 ± 0.31 | 1.04 ± 0.039 | 0.75 | 0.975 ± 0.044 |
| CO/N=C(\C(=O)N[C@@H]1C(=O)N2C(C(=O)O)=C(COC(C)=O)CS[C@H]12)c1csc(N)n1 [Cefotaxime sodium salt] | 0.857 ± 0.26 | 0.957 ± 0.011 | 0.909 | 0.982 ± 0.017 |
| CN(C)CCCC1(c2ccc(F)cc2)OCc2cc(C#N)ccc21 (stereo unspecified) [Citalopram Hydrobromide] | 1.21 ± 0.7 | 0.991 ± 0.035 | 0.667 | 0.956 ± 0.032 |
| NC[C@@H]1O[C@H](O[C@H]2[C@@H](O)[C@H](O[C@@H]3[C@@H](O)[C@H](N)C[C@H](N)[C@H]3O[C@H]3O[C@H](CO)[C@@H](O)[C@H](O)[C@H]3N)O[C@@H]2CO)[C@H](N)[C@@H](O)[C@@H]1O [Paromomycin sulfate] | 0.691 ± 0.18 | 1.07 ± 0.0023 | 0.75 | 0.99 ± 0.051 |
| CC(CCc1ccc(O)cc1)NCCc1ccc(O)c(O)c1 (stereo unspecified) [Dobutamine hydrochloride] | 0.82 ± 0.23 | 0.999 ± 0.032 | 1 | 0.997 ± 0.078 |
| CCN(CC)CCNC(=O)c1ccc(N)cc1 [Procainamide hydrochloride] | 0.95 ± 0.48 | 1.11 ± 0.027 | 0.455 | 1.1 ± 0.22 |
| CC(=O)Oc1ccccc1C(=O)Oc1ccccc1C(=O)O [Acetylsalicylsalicylic acid] | 1.33 ± 0.59 | 0.971 ± 0.085 | 0.833 | 1.017 ± 0.0041 |
| C[N+]1(C)CCC(=C(c2ccccc2)c2ccccc2)CC1 [Diphemanil methylsulfate] | 1.35 ± 0.53 | 0.992 ± 0.041 | 0.75 | 1.02 ± 0.033 |
| CC(=O)N[C@@H](CS)C(=O)O [Acetylcysteine] | 0.784 ± 0.26 | 1.035 ± 0.0055 | 0.917 | 1.0017 ± 0.00093 |
